Experimental findings from ChEMBL document CHEMBL3988442, “University of Dundee, Small-Polar-MMV Screening Library” (2021) are described below.

Holding throughout (design): scale not given: direction of the effect not stated beside the values
For test [1], the target named is Protein translocase subunit SecA (Escherichia coli (strain K12)) (UniProt P10408). In words: Assay to Identify E. coli SecA ATPase Inhibitors. The test is classed as functional. As to conditions: 30 µM.
Test [2] has as its target T1, Ubiquitin-activating enzyme e1, putative (Leishmania donovani (strain BPK282A1)) (UniProt E9BSI1).
T1 sequence (whole entry): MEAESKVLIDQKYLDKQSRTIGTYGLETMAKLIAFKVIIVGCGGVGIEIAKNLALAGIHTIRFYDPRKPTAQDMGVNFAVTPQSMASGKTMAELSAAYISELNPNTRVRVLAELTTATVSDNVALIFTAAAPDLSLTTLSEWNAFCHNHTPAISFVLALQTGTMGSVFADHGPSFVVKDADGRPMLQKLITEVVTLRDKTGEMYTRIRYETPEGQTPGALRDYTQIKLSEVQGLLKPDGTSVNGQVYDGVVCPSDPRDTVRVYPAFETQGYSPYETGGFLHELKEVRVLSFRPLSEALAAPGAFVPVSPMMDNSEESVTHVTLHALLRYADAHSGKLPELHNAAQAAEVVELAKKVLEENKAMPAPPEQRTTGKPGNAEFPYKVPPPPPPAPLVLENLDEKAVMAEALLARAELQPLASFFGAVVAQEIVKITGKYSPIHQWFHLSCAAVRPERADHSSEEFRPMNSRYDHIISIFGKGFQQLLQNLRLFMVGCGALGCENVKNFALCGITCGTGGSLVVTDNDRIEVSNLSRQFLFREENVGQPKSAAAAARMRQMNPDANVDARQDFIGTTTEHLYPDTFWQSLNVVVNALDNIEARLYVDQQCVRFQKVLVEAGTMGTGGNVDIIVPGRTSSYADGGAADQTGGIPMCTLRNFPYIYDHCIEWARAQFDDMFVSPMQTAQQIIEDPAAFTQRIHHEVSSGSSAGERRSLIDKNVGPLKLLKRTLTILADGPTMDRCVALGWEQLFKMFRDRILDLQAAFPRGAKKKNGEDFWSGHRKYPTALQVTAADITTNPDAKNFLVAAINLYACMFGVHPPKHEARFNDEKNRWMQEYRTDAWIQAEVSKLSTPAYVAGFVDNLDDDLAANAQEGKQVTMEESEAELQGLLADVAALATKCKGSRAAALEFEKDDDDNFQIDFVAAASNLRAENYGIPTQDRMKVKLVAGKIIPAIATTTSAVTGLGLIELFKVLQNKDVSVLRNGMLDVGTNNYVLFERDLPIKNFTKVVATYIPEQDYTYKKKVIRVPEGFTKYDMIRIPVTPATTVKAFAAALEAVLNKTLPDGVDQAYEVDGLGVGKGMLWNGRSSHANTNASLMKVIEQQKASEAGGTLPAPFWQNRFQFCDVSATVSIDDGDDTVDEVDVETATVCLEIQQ
In words: Leishmania donovani Ubiquitin Activating Enzyme (LdE1). The test is classed as functional. As to conditions: 30 µM.

Test [3] concerns the target AMP-activated protein kinase, AMPK (Homo sapiens) (UniProt P54646+O43741+P54619+Q9UGJ0+Q9Y478+Q13131+Q9UGI9). In words: AMP-dependent Kinase enzyme assay. An in vitro enzyme assay that detects ADP turnover that is directly proportional to AMPK activity. This uses naive AMPK that is activated during the assay with MK-8722. The test is classed as functional. As to conditions: 30 µM.

Test [4] has as its target Sialic acid-binding Ig-like lectin 9 (Homo sapiens) (UniProt Q9Y336). In words: Hs-Siglec9 ALPHAscreen SOP 20170721. Particulars: 10 µM. A general note: Alpha assays give light when donor and acceptor beads are brought close together.
For another test, the system named is Trypanosoma cruzi. Kind of test: Trypanosoma cruzi phosphomannomutase and mannose-1-phosphate guanylyltransferase assay. Type of test: functional. As to conditions: 10 µM.
For test [5], the target named is T2, Arginase-2, mitochondrial (Homo sapiens) (UniProt P78540).
T2 sequence (whole entry): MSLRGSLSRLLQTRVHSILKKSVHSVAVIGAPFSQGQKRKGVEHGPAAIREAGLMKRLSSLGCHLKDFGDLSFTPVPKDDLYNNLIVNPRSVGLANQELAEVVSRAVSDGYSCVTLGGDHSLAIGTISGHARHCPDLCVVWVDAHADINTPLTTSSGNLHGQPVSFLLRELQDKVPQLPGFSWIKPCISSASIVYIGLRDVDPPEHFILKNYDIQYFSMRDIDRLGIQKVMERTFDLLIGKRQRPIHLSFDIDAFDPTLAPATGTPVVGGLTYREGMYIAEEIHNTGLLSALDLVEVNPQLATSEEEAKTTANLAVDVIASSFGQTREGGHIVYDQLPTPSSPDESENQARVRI
In words: in vitro enzyme assay to detect the production of urea directly proportional to the activity of Arginase II. Further: in the data most compounds retested in dose-response had high values. Type of test: functional. As to conditions: 33.3 µM.

The target in test [6] is T3, Proteasome subunit beta (Trypanosoma cruzi) (UniProt O96673).
T3 sequence (whole entry): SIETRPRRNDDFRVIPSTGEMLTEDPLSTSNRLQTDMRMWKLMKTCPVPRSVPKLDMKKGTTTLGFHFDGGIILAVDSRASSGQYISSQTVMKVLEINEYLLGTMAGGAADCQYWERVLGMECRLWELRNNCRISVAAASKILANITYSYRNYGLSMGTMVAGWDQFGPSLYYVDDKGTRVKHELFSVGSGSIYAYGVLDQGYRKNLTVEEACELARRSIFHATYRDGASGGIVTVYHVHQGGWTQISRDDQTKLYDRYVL
Kind of test: Trypanosoma cruzi proteasome chymotrypsin-like activity (TcProtChymo) assay. Further: in the data most compounds retested in dose-response had high values. Type of test: functional. Particulars: 9.37 µM.

The species entered for the next test is Homo sapiens. Kind of test: To identify inhibition of the IFN signalling (Jak-Stat) pathway via expression of an eGFP reporter gene under the control of an IFN-stimulated response element (ISRE) containing MxA promoter. The test is classed as functional. Particulars: 30 µM.
The target of test [7] is T4, Tyrosyl-tRNA synthetase, putative (Trypanosoma cruzi (strain CL Brener)) (UniProt Q4DSP6).
T4 sequence (whole entry): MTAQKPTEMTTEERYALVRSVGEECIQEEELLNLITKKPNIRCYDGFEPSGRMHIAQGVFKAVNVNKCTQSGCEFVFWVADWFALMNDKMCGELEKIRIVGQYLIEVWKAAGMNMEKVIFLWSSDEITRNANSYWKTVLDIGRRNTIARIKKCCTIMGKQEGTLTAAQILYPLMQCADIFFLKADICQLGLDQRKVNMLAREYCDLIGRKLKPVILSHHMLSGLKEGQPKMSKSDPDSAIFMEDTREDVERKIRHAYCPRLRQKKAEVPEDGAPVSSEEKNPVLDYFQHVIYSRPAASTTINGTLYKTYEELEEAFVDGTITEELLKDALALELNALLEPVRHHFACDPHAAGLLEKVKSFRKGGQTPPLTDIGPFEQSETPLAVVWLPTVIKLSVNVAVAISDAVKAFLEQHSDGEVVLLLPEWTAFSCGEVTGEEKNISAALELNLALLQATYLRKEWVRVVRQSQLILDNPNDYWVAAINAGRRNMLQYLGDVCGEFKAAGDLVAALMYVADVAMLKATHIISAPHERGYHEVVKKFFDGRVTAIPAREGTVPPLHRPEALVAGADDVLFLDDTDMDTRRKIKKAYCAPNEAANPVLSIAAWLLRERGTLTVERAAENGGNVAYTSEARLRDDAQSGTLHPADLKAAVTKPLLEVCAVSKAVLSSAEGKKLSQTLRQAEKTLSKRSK
In words: Trypanosoma cruzi tyrosyl tRNA synthetase (TcYRS) _High Tyrosine SOP. Further: in the data most compounds retested in dose-response had high values. Particulars: 30 µM. The test is classed as functional.

The target in test [8] is T4, Tyrosyl-tRNA synthetase, putative (Trypanosoma cruzi (strain CL Brener)). In words: Trypanosoma cruzi tyrosyl tRNA synthetase (TcYRS) SOP. Type of test: functional. Particulars: 30 µM.
Test [9] deals with Chromo domain-containing protein 1 (Saccharomyces cerevisiae (strain ATCC 204508 / S288c) (Baker's yeast)) (UniProt P32657). Kind of test: ScCHD-1 Enzyme Inhibition Assay. Further: in the data most compounds retested in dose-response had high values. Type of test: functional. As to conditions: 30 µM.

For some of these results: Measured potencies and affinities stand elsewhere.

Chromo domain-containing protein 1 (Saccharomyces cerevisiae (strain ATCC 204508 / S288c) (Baker's yeast)), sequence (P32657 whole entry, the tested form may be a part): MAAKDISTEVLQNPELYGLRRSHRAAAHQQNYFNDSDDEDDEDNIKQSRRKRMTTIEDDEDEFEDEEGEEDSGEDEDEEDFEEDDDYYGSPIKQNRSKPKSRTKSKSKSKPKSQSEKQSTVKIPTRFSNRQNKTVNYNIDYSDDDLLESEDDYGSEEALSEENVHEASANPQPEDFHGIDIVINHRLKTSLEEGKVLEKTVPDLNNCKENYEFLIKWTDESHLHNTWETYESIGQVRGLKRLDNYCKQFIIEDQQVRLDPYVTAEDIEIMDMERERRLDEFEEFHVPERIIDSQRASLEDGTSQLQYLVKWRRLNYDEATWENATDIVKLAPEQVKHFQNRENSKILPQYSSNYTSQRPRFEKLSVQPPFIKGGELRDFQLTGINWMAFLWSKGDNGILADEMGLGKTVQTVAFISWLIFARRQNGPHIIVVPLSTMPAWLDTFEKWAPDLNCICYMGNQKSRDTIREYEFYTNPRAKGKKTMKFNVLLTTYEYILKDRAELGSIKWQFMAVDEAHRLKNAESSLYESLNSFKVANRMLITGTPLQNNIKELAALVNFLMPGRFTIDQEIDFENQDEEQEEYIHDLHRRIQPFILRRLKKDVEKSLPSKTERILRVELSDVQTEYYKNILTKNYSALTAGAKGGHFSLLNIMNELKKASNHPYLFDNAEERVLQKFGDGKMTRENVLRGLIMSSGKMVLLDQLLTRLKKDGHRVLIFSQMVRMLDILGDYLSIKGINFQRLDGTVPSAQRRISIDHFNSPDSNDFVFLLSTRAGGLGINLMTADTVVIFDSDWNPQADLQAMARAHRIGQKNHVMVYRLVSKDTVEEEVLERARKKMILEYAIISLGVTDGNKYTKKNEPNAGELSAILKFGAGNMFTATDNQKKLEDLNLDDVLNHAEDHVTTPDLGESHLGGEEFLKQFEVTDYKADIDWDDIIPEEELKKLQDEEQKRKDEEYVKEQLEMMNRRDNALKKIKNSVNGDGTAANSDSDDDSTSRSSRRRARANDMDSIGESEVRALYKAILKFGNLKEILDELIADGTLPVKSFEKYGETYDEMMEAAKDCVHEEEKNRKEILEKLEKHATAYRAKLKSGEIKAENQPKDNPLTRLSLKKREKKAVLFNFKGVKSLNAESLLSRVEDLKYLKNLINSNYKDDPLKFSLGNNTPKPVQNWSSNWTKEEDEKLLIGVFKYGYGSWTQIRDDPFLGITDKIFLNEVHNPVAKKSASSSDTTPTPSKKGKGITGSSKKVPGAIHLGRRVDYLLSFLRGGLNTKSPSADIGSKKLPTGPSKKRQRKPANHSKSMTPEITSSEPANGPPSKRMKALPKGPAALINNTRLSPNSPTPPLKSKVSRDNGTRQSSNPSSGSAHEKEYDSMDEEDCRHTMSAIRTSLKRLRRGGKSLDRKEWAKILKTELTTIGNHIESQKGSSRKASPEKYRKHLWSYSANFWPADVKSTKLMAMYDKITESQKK
Sialic acid-binding Ig-like lectin 9 (Homo sapiens), sequence (Q9Y336 whole entry): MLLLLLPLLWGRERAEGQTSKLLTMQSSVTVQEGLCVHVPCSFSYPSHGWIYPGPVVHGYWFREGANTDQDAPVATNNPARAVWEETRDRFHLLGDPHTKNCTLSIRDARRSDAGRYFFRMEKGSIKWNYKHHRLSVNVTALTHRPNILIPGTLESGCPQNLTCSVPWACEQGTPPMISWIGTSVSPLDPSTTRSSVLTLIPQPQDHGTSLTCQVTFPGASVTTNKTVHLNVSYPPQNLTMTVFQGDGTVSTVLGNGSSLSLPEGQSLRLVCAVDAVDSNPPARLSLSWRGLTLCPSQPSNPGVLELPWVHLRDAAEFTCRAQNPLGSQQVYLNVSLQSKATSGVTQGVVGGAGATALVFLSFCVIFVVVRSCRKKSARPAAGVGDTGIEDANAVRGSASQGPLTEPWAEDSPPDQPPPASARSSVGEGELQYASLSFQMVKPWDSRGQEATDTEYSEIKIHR
Protein translocase subunit SecA (Escherichia coli (strain K12)), sequence (P10408 whole entry): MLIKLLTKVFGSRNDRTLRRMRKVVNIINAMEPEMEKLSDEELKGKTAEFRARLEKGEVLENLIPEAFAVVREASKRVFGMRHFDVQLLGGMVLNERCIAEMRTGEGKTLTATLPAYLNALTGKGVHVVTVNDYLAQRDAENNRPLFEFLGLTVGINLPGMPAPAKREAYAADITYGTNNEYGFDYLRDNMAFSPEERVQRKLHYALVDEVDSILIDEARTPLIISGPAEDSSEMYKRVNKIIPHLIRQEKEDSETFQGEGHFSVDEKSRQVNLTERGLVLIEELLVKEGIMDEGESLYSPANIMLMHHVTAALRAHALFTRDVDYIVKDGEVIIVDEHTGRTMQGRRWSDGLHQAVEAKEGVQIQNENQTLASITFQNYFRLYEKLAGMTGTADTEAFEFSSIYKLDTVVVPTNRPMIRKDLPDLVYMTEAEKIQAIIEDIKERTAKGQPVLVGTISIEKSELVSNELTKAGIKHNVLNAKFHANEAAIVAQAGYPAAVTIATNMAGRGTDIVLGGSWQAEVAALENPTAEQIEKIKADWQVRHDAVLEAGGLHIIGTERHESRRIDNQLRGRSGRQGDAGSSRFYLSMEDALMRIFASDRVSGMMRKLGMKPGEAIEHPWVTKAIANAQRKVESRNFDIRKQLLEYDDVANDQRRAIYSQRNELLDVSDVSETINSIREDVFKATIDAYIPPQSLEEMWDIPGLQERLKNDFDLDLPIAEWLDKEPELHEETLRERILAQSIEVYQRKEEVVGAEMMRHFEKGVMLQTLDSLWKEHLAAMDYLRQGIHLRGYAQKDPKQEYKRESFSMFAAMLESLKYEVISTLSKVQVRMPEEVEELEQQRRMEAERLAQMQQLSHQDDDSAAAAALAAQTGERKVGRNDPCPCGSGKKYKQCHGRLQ

On to `Cc1nc(C)n(CC2CCCN2Cc2cc(C)on2)n1` (stereo unspecified), for which the Percent Effect is -7.09% in test [1]; 5.2% in test [2]; -68.4% in test [3]; -5.71% in test [4]; -2.06% in the test with Trypanosoma cruzi; 3.58% in test [5]. Further, the Percent Effect in test [6] was 12.2%; in the test listed under Homo sapiens, 19.8%; in test [7], 0%; in test [8], 7.06%; in test [9], -23.5%.
With `COC(=O)c1cccc(C(=O)N2CCN(c3cccc(C)c3C)CC2)n1`, the Percent Effect was -0.0243% in [1]; 20.8% in [2]; -2.32% in test [3]; 0.218% in test [4]; 2.66% with Trypanosoma cruzi; 0.645% in test [5]. The Percent Effect was 10.3% in test [6]; 87% in the test filed under Homo sapiens; 2.12% in [7]; 11.5% in test [8]; -9.48% in test [9].
For the molecule `CC(C)(C)N1CCCN(C(=O)c2csc(S(N)(=O)=O)c2)CC1`, the Percent Effect in test [1] is -8.14%; in test [2], 0%; in [3], 1.87%; in test [4], -9.76%; with Trypanosoma cruzi, -5.57%; in test [5], -2.73%. Besides, the Percent Effect in test [6] was -0.258%; in the test listed under Homo sapiens it was -7.17%; in test [7], -3.23%; in test [8], -6.17%; in [9] it was -1.28%.
`O=C(c1ccccn1)N1CCc2c(nc(N3CCCC3)[nH]c2=O)C1`: the Percent Effect in test [1] is -7.12%; in test [2], 12.2%; in test [3], 0.895%; in test [4], 26.1%; in the test with Trypanosoma cruzi, 0.198%; in test [5] it was -3.48%. The Percent Effect is 7.64% in test [6]; 10.1% in the test listed under Homo sapiens; 3.23% in test [7]; 11.7% in test [8]; -17.3% in test [9].
Regarding `Cc1nc2ccccc2c(=O)n1CCC(=O)N1CCSCC1`, the Percent Effect was -6.49% in [1]; 13.2% in test [2]; 14.1% in [3]; 6.54% in [4]; 3.19% with Trypanosoma cruzi; 0% in test [5]. Also, the Percent Effect in [6] is 6.85%; in the test listed under Homo sapiens it was 4.99%; in [7] it was 6.37%; in test [8], 17.1%; in test [9], -13.3%.
Consider `O=C(Cc1ccsc1)N1CCC(n2nc(-c3ccco3)ccc2=O)CC1`, for which the Percent Effect in test [1] was -7.59%; in [2], 6.76%; in test [3], 16.2%; in [4], 33.6%; in the test with Trypanosoma cruzi it was -2.17%; in test [5], -4.41%. Moreover, the Percent Effect was 13.9% in [6]; -0.185% in the test filed under Homo sapiens; 9.68% in [7]; 6.49% in [8]; -13.4% in [9].
Take `O=C(c1cccnc1N1CCOCC1)N1CCCC1Cn1cccn1` (stereo unspecified): the Percent Effect in test [1] is -4.57%; in test [2] it was 7.79%; in [3], 5.93%; in test [4], 8.78%; in the test on Trypanosoma cruzi, 1.47%; in [5], 0.632%. Moreover, the Percent Effect is -0.242% in test [6]; -15.5% in the test filed under Homo sapiens; 3.81% in [7]; 2.35% in test [8]; -12% in [9].
For the molecule `CC(O)CN1CCN(C(=O)c2cnn(-c3ccccc3F)c2)CC1` (stereo unspecified), the Percent Effect in test [1] is -6%; in test [2] it was 13.3%; in test [3], -6.53%; in test [4], 24.2%; in the test on Trypanosoma cruzi, 5.75%; in test [5], 15.6%. The Percent Effect in test [6] was 9.59%; in the test listed under Homo sapiens, 10.4%; in [7] it was -0.546%; in test [8], 8.64%; in test [9], -7.25%.
Consider `Cc1cnc(N2CCCC3(CCN(Cc4csc(C)n4)C3=O)C2)nc1` (stereo unspecified), for which the Percent Effect in test [1] was -1.53%; in [2], 10.7%; in test [3], 2.83%; in [4], 3.4%; in the test on Trypanosoma cruzi it was 0.965%; in test [5], -54.3%. Besides, the Percent Effect is 5.64% in test [6]; -4.88% in the test listed under Homo sapiens; 4.17% in test [7]; 20% in test [8]; -8.92% in [9].
Consider `COCCn1cc2c(n1)C(CNCc1ccc(F)cc1)OCC2` (stereo unspecified), for which the Percent Effect in test [1] is -5.93%; in test [2], 8.11%; in test [3], -0.136%; in [4] it was -5.65%; in the test with Trypanosoma cruzi, -0.195%; in test [5], 5.42%. For the same molecule, the Percent Effect in test [6] was 16.8%; in the test listed under Homo sapiens it was -4.69%; in [7], 11.9%; in test [8], 11%; in test [9] it was -6.25%.
For the molecule `CCOc1cccc(C(=O)NCCC(=O)Nc2ccncc2)c1`, the Percent Effect in [1] was -1.91%; in [2], -5.26%; in test [3] it was 3.2%; in test [4] it was -0.438%; with Trypanosoma cruzi, -2.43%; in test [5], 8.28%. Also, the Percent Effect in test [6] is 13.7%; in the test listed under Homo sapiens, 3.36%; in test [7], 4.25%; in test [8] it was 10.4%; in [9] it was -3.67%.
